Results as given in PubChem BioAssay AID1159580 (chemical genetic matrix, 2015).
Values joined by “and” are separate entries in the source; they are usually repeats but may differ in a detail not shown here. Equal values may be shown once. In all, about 5,500 compounds went through this assay and about 2,000 (36%) were called active. Not shown: some 18% with an inconclusive outcome. No stated cut-off is given here; in the data, active means normalized growth mostly below about 0.91 (no sharp cut-off); inconclusive means no clear call, values can overlap the other calls; inactive means mostly above about 0.92. This is one part of the list.

Assay: chemical genetic growth profiling, strain panel (AID 1159580);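 further: tested at 20 µM; growth read once vehicle control cultures reached saturation at 30 °C; 1 = growth at the plate median or of vehicle wells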
Settings: growth OD

Measured: normalized growth

COc1ccc(C(=O)N2CCCC2=O)cc1
inactive: S. cerevisiae deletion strains, locus YJR075W, strain HOC1, stronger effect = lower value 0.99 | S. cerevisiae deletion strains, locus YKL009W, strain mrt4, stronger effect = lower value 0.97 | S. cerevisiae deletion strains, locus YKL068W, stronger effect = lower value 0.976 | S. cerevisiae deletion strains, locus YKL085W, strain MDH1 (second series), stronger effect = lower value 0.984 | S. cerevisiae deletion strains, locus YKL085W, strain MDH1, stronger effect = lower value 0.984 | S. cerevisiae deletion strains, locus YKL160W, strain elf1, stronger effect = lower value 0.952 | S. cerevisiae deletion strains, locus YKL190W, strain CNB1, stronger effect = lower value 0.993 | S. cerevisiae deletion strains, locus YKR001C, strain vps1, stronger effect = lower value 0.968 | S. cerevisiae deletion strains, locus YKR026C, strain gcn3, stronger effect = lower value 0.976 | S. cerevisiae deletion strains, locus YKR091W, strain srl3, stronger effect = lower value 0.969 | S. cerevisiae deletion strains, locus YLL001W, strain dnm1, stronger effect = lower value 0.963 | S. cerevisiae deletion strains, locus YLL026W, stronger effect = lower value 0.98 | S. cerevisiae deletion strains, locus YLL041C, strain sdh2, stronger effect = lower value 0.986 | S. cerevisiae deletion strains, locus YLR027C, strain aat2, stronger effect = lower value 0.963 | S. cerevisiae deletion strains, locus YLR039C, strain RIC1, stronger effect = lower value 0.947 | S. cerevisiae deletion strains, locus YLR058C, strain SHM2, stronger effect = lower value 0.978 | S. cerevisiae deletion strains, locus YLR102C, strain apc9, stronger effect = lower value 0.979 | S. cerevisiae deletion strains, locus YLR221C, strain rsa3, stronger effect = lower value 0.945 | S. cerevisiae deletion strains, locus YLR258W, strain gsy2, stronger effect = lower value 0.98 | S. cerevisiae deletion strains, locus YLR262C, strain YPT6 (second series), stronger effect = lower value 0.967 | S. cerevisiae deletion strains, locus YLR262C, strain YPT6, stronger effect = lower value 0.902 | S. cerevisiae deletion strains, locus YLR268W, strain sec22, stronger effect = lower value 0.971 | S. cerevisiae deletion strains, locus YLR320W, strain mms22, stronger effect = lower value 0.933 | S. cerevisiae deletion strains, locus YLR330W, strain CHS5, stronger effect = lower value 0.986 | S. cerevisiae deletion strains, locus YLR342W, strain FKS1 (second series), stronger effect = lower value 0.995 | S. cerevisiae deletion strains, locus YLR342W, strain FKS1, stronger effect = lower value 0.99 | S. cerevisiae deletion strains, locus YLR357W, strain rsc2, stronger effect = lower value 0.991 | S. cerevisiae deletion strains, locus YLR370C, strain arc18, stronger effect = lower value 0.963 | S. cerevisiae deletion strains, locus YLR371W, strain rom2, stronger effect = lower value 0.993 | S. cerevisiae deletion strains, locus YLR384C, strain iki3, stronger effect = lower value 0.958 | S. cerevisiae deletion strains, locus YLR418C, strain cdc73, stronger effect = lower value 0.967 | S. cerevisiae deletion strains, locus YML016C, strain PPZ1, stronger effect = lower value 0.983 | S. cerevisiae deletion strains, locus YML032C, strain rad52, stronger effect = lower value 1 | S. cerevisiae deletion strains, locus YML120C, strain ndi1, stronger effect = lower value 0.94 | S. cerevisiae deletion strains, locus YML124C, strain tub3, stronger effect = lower value 0.994 | S. cerevisiae deletion strains, locus YMR058W, strain fet3, stronger effect = lower value 0.971 | S. cerevisiae deletion strains, locus YMR078C, strain ctf18, stronger effect = lower value 0.974 | S. cerevisiae deletion strains, locus YMR125W, strain sto1, stronger effect = lower value 0.973 | S. cerevisiae deletion strains, locus YMR129W, stronger effect = lower value 0.986 | S. cerevisiae deletion strains, locus YMR205C, strain PFK2, stronger effect = lower value 0.971 | S. cerevisiae deletion strains, locus YMR223W, strain ubp8, stronger effect = lower value 0.995 | S. cerevisiae deletion strains, locus YMR231W, strain pep5, stronger effect = lower value 0.978 | S. cerevisiae deletion strains, locus YMR263W, strain SAP30, stronger effect = lower value 0.964 | S. cerevisiae deletion strains, locus YMR307W, strain GAS1, stronger effect = lower value 0.99 | S. cerevisiae deletion strains, locus YNL067W, strain RPL9B, stronger effect = lower value 0.974 | S. cerevisiae deletion strains, locus YNL071W, strain lat1, stronger effect = lower value 0.982 | S. cerevisiae deletion strains, locus YNL128W, strain TEP1, stronger effect = lower value 0.979 | S. cerevisiae deletion strains, locus YNL153C, strain GIM3, stronger effect = lower value 0.965 and 1.01 | S. cerevisiae deletion strains, locus YNL175C, strain NOP13, stronger effect = lower value 1 | S. cerevisiae deletion strains, locus YNL197C, strain WHI3, stronger effect = lower value 1.01 | S. cerevisiae deletion strains, locus YNL209W, strain ssb2, stronger effect = lower value 0.984 | S. cerevisiae deletion strains, locus YNL224C, strain SQS1, stronger effect = lower value 1.02 | S. cerevisiae deletion strains, locus YNL233W, strain BNI4, stronger effect = lower value 0.99 | S. cerevisiae deletion strains, locus YNL248C, strain rpa49, stronger effect = lower value 0.976 | S. cerevisiae deletion strains, locus YNL250W, strain rad50, stronger effect = lower value 0.964 | S. cerevisiae deletion strains, locus YNL271C, strain bni1, stronger effect = lower value 0.986 | S. cerevisiae deletion strains, locus YNL298W, strain CLA4, stronger effect = lower value 0.982 | S. cerevisiae deletion strains, locus YNL307C, strain MCK1, stronger effect = lower value 0.989 | S. cerevisiae deletion strains, locus YNL322C, strain KRE1 (second series), stronger effect = lower value 0.955 | S. cerevisiae deletion strains, locus YNL322C, strain KRE1, stronger effect = lower value 0.986 and 1 | S. cerevisiae deletion strains, locus YNR049C, strain mso1, stronger effect = lower value 0.954 | S. cerevisiae deletion strains, locus YNR052C, strain pop2, stronger effect = lower value 0.974 | S. cerevisiae deletion strains, locus YOL006C, strain TOP1, stronger effect = lower value 0.921 | S. cerevisiae deletion strains, locus YOL012C, strain htz1 0.923 | S. cerevisiae deletion strains, locus YOL147C, strain pex11, stronger effect = lower value 0.99 | S. cerevisiae deletion strains, locus YOR001W, strain rrp6, stronger effect = lower value 0.998 | S. cerevisiae deletion strains, locus YOR061W, strain CKA2, stronger effect = lower value 0.949 | S. cerevisiae deletion strains, locus YOR069W, strain VPS5, stronger effect = lower value 0.987 | S. cerevisiae deletion strains, locus YOR070C, strain gyp1, stronger effect = lower value 0.991 | S. cerevisiae deletion strains, locus YOR080W, strain dia2, stronger effect = lower value 0.976 | S. cerevisiae deletion strains, locus YOR083W, strain WHI5 (second series), stronger effect = lower value 1.02 | S. cerevisiae deletion strains, locus YOR083W, strain WHI5, stronger effect = lower value 0.946 | S. cerevisiae deletion strains, locus YOR106W, strain vam3, stronger effect = lower value 0.93 | S. cerevisiae deletion strains, locus YOR136W, strain idh2, stronger effect = lower value 0.99 | S. cerevisiae deletion strains, locus YOR144C, strain elg1, stronger effect = lower value 0.999 | S. cerevisiae deletion strains, locus YOR184W, strain ser1, stronger effect = lower value 0.993 | S. cerevisiae deletion strains, locus YOR265W, strain rbl2, stronger effect = lower value 0.989 | S. cerevisiae deletion strains, locus YOR270C, strain vph1, stronger effect = lower value 0.929 | S. cerevisiae deletion strains, locus YOR290C, strain snf2, stronger effect = lower value 0.933 | S. cerevisiae deletion strains, locus YOR316C, strain cot1, stronger effect = lower value 0.978 | S. cerevisiae deletion strains, locus YPL051W, strain arl3, stronger effect = lower value 1.01 | S. cerevisiae deletion strains, locus YPL055C, strain LGE1, stronger effect = lower value 0.988 | S. cerevisiae deletion strains, locus YPL078C, strain atp4, stronger effect = lower value 0.963 | S. cerevisiae deletion strains, locus YPL106C, strain sse1, stronger effect = lower value 0.925 | S. cerevisiae deletion strains, locus YPL240C, strain hsp82, stronger effect = lower value 0.986 | S. cerevisiae deletion strains, locus YPL241C, strain CIN2, stronger effect = lower value 1.03 and 1 | S. cerevisiae deletion strains, locus YPR119W, strain clb2, stronger effect = lower value 0.991 | S. cerevisiae deletion strains, locus YPR141C, strain kar3, stronger effect = lower value 0.962 | S. cerevisiae deletion strains, locus YPR163C, strain tif3, stronger effect = lower value 1 | S. cerevisiae deletion strains, locus YPR167C, strain met16, stronger effect = lower value 0.972 | S. cerevisiae deletion strains, strain wtn01, stronger effect = lower value 0.984 | S. cerevisiae strains, strain wild type, stronger effect = lower value 0.993
